This is part of a sample that, as a whole, favours compounds with a hit. Of some 83,000 tested, about 20% had one in any assay.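 A percent growth of 40 corresponds to 60% growth inhibition; 0 means no net growth; -100 means all cells died. Active threshold: below 10.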 Unmarked numbers belong to inactive results. Activity calls are given as the source filed them.
Experiments:
Test in all cases: NCI-60 one-dose screen, 48 h (100 = growth as untreated, 0 = no growth, -100 = all killed)
Settings in all cases: 10 µM unless noted
[1] = tested on: SR leukemia
[2] = tested on: RPMI-8226 leukemia
[3] = tested on: OVCAR-8 ovarian
[4] = tested on: OVCAR-5 ovarian
[5] = tested on: OVCAR-4 ovarian
[6] = tested on: SK-OV-3 ovarian
[7] = tested on: IGROV1 ovarian
[8] = tested on: OVCAR-3 ovarian
[9] = tested on: HS 578T breast
[10] = tested on: NCI/ADR-RES ovarian

SMILES	growth [1]	growth [2]	growth [3]	growth [4]	growth [5]	growth [6]	growth [7]	growth [8]	growth [9]	growth [10]
COc1ccc(-c2cc(-c3cc(OC)ccc3O)[nH]c(=O)c2C#N)cc1	10.1%	56.4%	64.3%	119%	80.5%	63.5%	71.6%	27.5%	36.6%	52.7%
COc1cc(-c2cccc([N+](=O)[O-])c2)c(-c2nc(-c3ccccc3)c(-c3ccccc3)n2C2CC2)cc1OC	57.2%	10.8%	62.8%	87.3%	62.2%	80%	78.5%	66.5%	83.4%	62%
O=[N+]([O-])c1ccc2[nH]cc(-c3c4ccsc4cc4[nH]c5ccc([N+](=O)[O-])cc5c34)c2c1	10.2%	9.85% (active)	7.43% (active)	10.9%	35.1%	15.1%	21.9%	-21.3% (active)	26.6%	-14.1% (active)
CCNCCNc1cc(C2CCCC2)c(C#N)c2nc3ccccc3n12	-4.31% (active)	1.72% (active)	28.6%	71.2%	-13.5% (active)	40.5%	43.7%	-82% (active)	-6.97% (active)	33.1%
CCCCCCCSc1ccc(C(=O)O)cc1	104%	92.1%	95.7%	110%	93.9%	102%	101%	118%	128%	109%
N[C@H]1CCC[C@@H]1NCCCCN1C(=O)c2cccc3cccc(c23)C1=O	20%	75.1%	39.9%	74%	36%	95.2%	39.3%	61.3%	68.2%	79.1%
COc1cc(C2C=C(c3cccc(NC(C)=O)c3)Nc3ncnn32)cc(OC)c1OC (stereo not given)	-5.94% (active)	19%	24.3%	34.8%	59.8%	35.5%	30.4%	-40.5% (active)	19%	76.1%
COc1ccc(C2CC(c3cnccn3)=NN2)cc1OC (stereo not given)	79.3%	82.6%	96.8%	114%	118%	105%	108%	102%	97.4%	102%
COc1ccc(O)c(-c2cc(-c3ccccc3)c(C#N)c(=O)[nH]2)c1	89%	81.2%	96.3%	124%	97.4%	92.6%	98.8%	95.9%	89.6%	97.3%
c1ccc([P+](CCCc2n(Cc3ccc4ccccc4c3)c3ccccc3[n+]2Cc2ccc3ccccc3c2)(c2ccccc2)c2ccccc2)cc1	30.8%	6.9% (active)	70.2%	60.1%	74.4%	84.5%	20.8%	75.8%	68.6%	83.7%

From PubChem BioAssay (NCI)
